According to PubChem BioAssay (NCI):
The panel holds about 79,000 compounds, 15% with a hit somewhere; the sample as a whole holds those more often. Values without a mark were called inactive. The source made the active and inactive calls. Cut-off read from the data, not from the text of the source: active = growth inhibition above about 70%; inactive = the rest.

What was measured:
[1] = NCI Yeast Anticancer Drug Screen. Data for the rad50 strain (AID 155);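 note: 0% = growth of vehicle-only cultures of the same strain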; conditions: S. cerevisiae rad50 strain growth inhibition, hits give high values
Summary of the method: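 Inhibition values express reduced yeast growth in compound-treated cultures relative to vehicle-treated controls.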

[2] = NCI Yeast Anticancer Drug Screen. Data for the mec2-1 strain (AID 157); conditions: S. cerevisiae mec2-1 strain, hits give high values
Summary of the method: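 Growth inhibition is read against vehicle-treated controls after compound exposure of the mec2-1 yeast strain, which is defective in DNA damage repair or cell cycle control.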

[3] = NCI Yeast Anticancer Drug Screen. Data for the sgs1 mgt1 strain (AID 161);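 note: 0% = growth of cultures given vehicle only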; conditions: S. cerevisiae sgs1 mgt1 strain, hits give high values
Summary of the method: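 Percent growth inhibition was derived by comparing compound-exposed mutant yeast with vehicle-exposed cultures. The strain carries alterations in DNA damage repair.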

[4] = NCI Yeast Anticancer Drug Screen. Data for the cln2 rad14 strain (AID 165);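 note: 0% = growth equal to vehicle treated cultures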; conditions: S. cerevisiae cln2 rad14 strain, hits give high values
Summary of the method: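 Growth inhibition, relative to vehicle-treated controls, is the read-out. The test organism is a yeast strain with defined genetic alterations, cln2 rad14.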

[5] = NCI Yeast Anticancer Drug Screen. Data for the bub3 strain (AID 167); conditions: S. cerevisiae bub3 mutant strain, hits give high values
Summary of the method: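 Steps: expose the mutant yeast strain to compound; grow alongside vehicle-treated cultures; measure growth; express inhibition against the vehicle cultures.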

[6] = NCI Yeast Anticancer Drug Screen. Data for the mlh1 rad18 strain (AID 175); conditions: S. cerevisiae mlh1 rad18 strain growth inhibition, hits give high values
Summary of the method: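 Cells of a genetically altered yeast strain, deficient in DNA damage repair, were treated with compound. Their growth was then compared with that of vehicle-treated cultures to give inhibition.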

[7] = at 5.0 µM (retest, dose inferred, filed as 0.5)
[8] = at 50.0 µM (retest, dose inferred, filed as 5.0)

Row | Compound | growth inhibition [1, 7] | growth inhibition [1, 8] | growth inhibition ([1]; at 50.0 µM) | growth inhibition [2, 7] | growth inhibition [2, 8] | growth inhibition ([2]; at 50.0 µM) | growth inhibition [3, 7] | growth inhibition [3, 8] | growth inhibition ([3]; at 50.0 µM) | growth inhibition [4, 7] | growth inhibition [4, 8] | growth inhibition ([4]; at 50.0 µM) | growth inhibition [5, 7] | growth inhibition [5, 8] | growth inhibition ([5]; at 50.0 µM) | growth inhibition [6, 7] | growth inhibition [6, 8] | growth inhibition ([6]; at 50.0 µM)
1 | CCC1([N+](=O)[O-])COC(c2ccc3c(c2)OCO3)OC1 (stereo not given) | -9% | -11% | -1.7% | -14% | -1% | -3.15% | -1% | -47% | 11.7% | 10% | 21% | -1.9% | 14% | -23% | 3.35% | -18% | -6% | 4.45%
2 | CCN(CC)C(=O)CCCCC(=O)OC(C)C | 0% | -12% | -2.2% | -2% | -2% | -1.1% | -6% | -12% | -24% | -7% | -1% | 86.2% (active) | -3% | -10% | -7.2% | -1% | -11% | 21.9%
3 | COc1cc(/C=C/C(=O)Sc2ccccc2)cc(OC)c1O | 1% | 47% | 74.7% (active) | 0% | 58% | 58.6% | -3% | 60% | 59.2% | 2% | 38% | 75.7% (active) | 2% | 70% (active) | 51% | -2% | 58% | 50.6%
4 | Fc1cccc(CSc2n[nH]c(=S)c3nc[nH]c23)c1 | 0% | -3% | 9.9% | -8% | -1% | 10% | -1% | -10% | 15.4% | -7% | -14% | 40.8% | -2% | -3% | -3.85% | -16% | -16% | 5.1%
5 | Cc1cnc(C#N)c(C#N)n1 | 2% | 10% | 35.6% | -1% | 8% | 5.9% | 2% | 7% | 9.95% | 0% | 7% | 12.2% | -1% | -1% | 13.2% | -3% | 3% | 18.1%
6 | C=C1CC/C=C(/C(=O)O)CC[C@H]2[C@@H]1CC2(C)C | -5% | 58% | 63.6% | 4% | 71% (active) | 60.1% | 3% | 68% | 57.4% | -6% | 50% | 53.6% | 0% | 78% (active) | 69.5% | -1% | 74% (active) | 53.2%
7 | S=C(NCc1ccccc1)[S][Sb]([S]C(=S)NCc1ccccc1)[c]1ccccc1 | 1% | 95% (active) | 95.8% (active) | 2% | 97% (active) | 88.4% (active) | -138% | 93% (active) | 96% (active) | -6% | 89% (active) | 69.8% | -11% | 93% (active) | 84.5% (active) | 6% | 87% (active) | 97.3% (active)
8 | COc1ccc2c(C(=O)c3ccccc3)c3[n+](cc2c1OC)CCc1cc2c(cc1-3)OCO2 | -1% | 38% | 65.7% | -21% | 22% | 53.6% | -4% | 20% | 52.1% | -4% | 21% | 30.1% | -4% | 24% | 50.3% | -2% | 24% | 75.5% (active)
9 | Cn1ncc2c(NCc3ccc(Cl)cc3)nc(Cl)nc21 | 7% | 97% (active) | 98.2% (active) | -1% | 98% (active) | 96.5% (active) | 8% | 97% (active) | 98% (active) | 2% | 95% (active) | 99.2% (active) | 2% | 97% (active) | 98.9% (active) | 0% | 97% (active) | 98.5% (active)
10 | NC(=S)N1N=C2c3ccccc3CCC[C@H]2[C@@H]1c1ccccc1 | 23% | 34% | 73.2% (active) | 16% | 27% | 70.1% (active) | 21% | 43% | 77.1% (active) | 12% | 13% | 63.9% | 25% | 47% | 74.2% (active) | 17% | 48% | 69.5%
11 | COC(=O)c1nnc(C(=O)OC)c2c1[nH]c1ccccc12 | 4% | 77% (active) | 79% (active) | 2% | 48% | 28.4% | 2% | 50% | 55.3% | -2% | 11% | 10.6% | 0% | 37% | 42.9% | -3% | 52% | 40.1%
12 | CCCCCCCCCCCCCCCCCC[n+]1cccc(C(=O)N2CCOCC2)c1 | 91% (active) | 99% (active) | 99.8% (active) | 86% (active) | 100% (active) | 99.8% (active) | 99% (active) | 100% (active) | 99.8% (active) | 60% | 99% (active) | 99.3% (active) | 86% (active) | 99% (active) | 99.7% (active) | 97% (active) | 100% (active) | 99.8% (active)
13 | CN=C(N)N/N=C(\C)c1ccc2c(ccc3ccccc32)c1 | 11% | 98% (active) | 89.2% (active) | 14% | 99% (active) | 91.2% (active) | 13% | 99% (active) | 90.8% (active) | -3% | 98% (active) | 91.3% (active) | 33% | 99% (active) | 88.3% (active) | 35% | 97% (active) | 91.7% (active)
14 | Oc1ccc(Cl)cc1Cc1cc(Cl)cc(Cc2cc(Cl)ccc2O)c1O | -1% | 97% (active) | 96% (active) | 1% | 98% (active) | 97.3% (active) | 4% | 98% (active) | 97.5% (active) | -12% | 95% (active) | 96.5% (active) | -17% | 98% (active) | 96.7% (active) | 14% | 97% (active) | 95.8% (active)
15 | O=C(O)c1c2c(cc3c1CC1(Cc4ccccc4C1=O)C3)CCC2 (stereo not given) | 7% | 7% | 81.2% (active) | 21% | 21% | 89% (active) | 20% | 20% | 84.8% (active) | -10% | -10% | 84.2% (active) | 16% | 16% | 84.2% (active) | 24% | 24% | 77.9% (active)
16 | COc1cc2c(cc1OC(C)=O)C(=O)C(Br)(Br)CCC2 | 66% | 99% (active) | 62.5% | 32% | 99% (active) | 98.5% (active) | 88% (active) | 99% (active) | 65.1% | 13% | 98% (active) | 94.2% (active) | 10% | 47% | 99% (active) | 49% | 99% (active) | 98.5% (active)
17 | CCCCCCCC/C(C=O)=C\c1ccccc1 | -3% | -25% | 77.8% (active) | -21% | -2% | 72.8% (active) | -3% | 3% | 78.2% (active) | -1% | 7% | 45% | -11% | -19% | 64.8% | -3% | -13% | 77.9% (active)
18 | C=C(Br)CN(CC(=C)Br)C(C)=O | 17% | 21% | -11.7% | 17% | 14% | -11.1% | 25% | 16% | -2.5% | 15% | 24% | -45.4% | 14% | 10% | -1.4% | 22% | 21% | -53.9%
19 | O=C(Oc1ccccc1)c1ccc2ccccc2c1O | -4% | -38% | 15.8% | -5% | -35% | 6.05% | -5% | -14% | 2.7% | -2% | -59% | -47.1% | 36% | 52% | 77.7% (active) | -4% | -27% | 4.1%
20 | CCOC(=O)c1csc(=S)[nH]1 | 2% | 83% (active) | 76.8% (active) | 2% | 32% | 80.2% (active) | -16% | 95% (active) | 74.5% (active) | 5% | 46% | -12.1% | -6% | 86% (active) | 47% | 15% | 96% (active) | 35.9%
